Screening results: PubChem BioAssay, National Center for Advancing Translational Sciences (NCATS)
HCV inhibitor – blocks hepatitis C virus. Huh7.5.1 HCVcc-Cre infection, luciferase reporter, 44 h. Potency, µM (series often up to 41.8 µM), actives largely listed as inhibitors. actives 3.4% (n = 340,000); active means well fitted inhibition curve with a large enough effect; inconclusive means small, poorly fitted or top-dose-only effect, or another doubt; inactive means no such curve, though single readings can be large or run the other way
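Luciferase read-out (15 sec integration) after a 15 min room-temperature substrate step quantifies HCVcc-Cre infection. Cells, 1,000 per well, had compound added 4 h post-plating, then virus at ~0.5 moi, and were cultured 44 h.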
MARV entry inh – blocks Marburg virus binding to or entry into cells. Marburg virus pseudotyped entry inhibition, cell reporter. Potency, µM (series often up to 37.8 µM), hits mostly inhibitors. AID 540276. actives 1.8% (n = 300,000); calls by dose curve; tested in HEK293 cells
HCMV antiviral – human cytomegalovirus inhibition; AID 1259415; activity change, negative = inhibition, % at 57.5 µM; actives 4.5% (n = 410,000); HFF cells, HCMV-luciferase reporter, 72 h; stronger effect = lower value; in the data active means activity change below about -60%; inconclusive means no clear call, values can overlap the other calls; inactive means above about -39%
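Steps: HFFs plated, 16 h 37C; compounds added; HCMV-luciferase added to MOI 1 PFU/cell; 72 h 37C; OneGlo reagent, 5 min room temperature; luminescence read, normalized to controls.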
VACV Venus inh – vaccinia inhibition (Venus reporter) | Vaccinia virus Venus reporter expression, fluorescence | Potency, µM (titrated, usually from 36.5 µM), usual class: inhibitors | actives 0.46% (n = 330,000) | AID 720580; calls by dose curve; tested in A549 cells; further: nearly all actives have a fitted effect of over 30% in size
Lassa entry inh – blocks Lassa virus binding to or entry into cells; Lassa virus pseudotype entry inhibition, cell reporter; Potency, µM (highest dose often 37.9 µM), actives largely listed as inhibitors; actives 1.2% (n = 300,000); AID 540256; calls by dose curve; tested in HEK293 cells; further: nearly all actives have a fitted effect of over 50% in size
Vaccinia mCherry – inhibitors of vaccinia virus infection (mCherry reporter signal) | AID 720579 | actives 0.63% (n = 310,000) | Potency, µM (top dose mostly 36.5 µM), hits mostly inhibitors | Vaccinia virus mCherry reporter infection, fluorescence; calls by dose curve; tested in A549 cells; further: nearly all actives have a fitted effect of over 35% in size
Numbers stand for hits; n = inactive; u = inconclusive; x = no result given; [ ] = remark or other dose. Compounds with a hit are over-represented: about 7.8% of the library has one in this group of screens.

SMILES	HCV inhibitor	MARV entry inh	HCMV antiviral	VACV Venus inh	Lassa entry inh	Vaccinia mCherry
CC(=O)c1ccc(NC(=S)Nc2ccc3cn[nH]c3c2)cc1	n	n	-68	n	n	n
Cc1cc(/C=C/c2ccnc3ccccc23)ccc1N	x	x	x	n	x	n
CN(/N=C/c1ccc(Cl)cc1Cl)c1ncc(Cl)cc1C(F)(F)F	n	x	n	x	x	x
CCN1CCN(CCNC(=O)c2ccc(/C=C3\Sc4ccccc4N(Cc4ccccc4F)C3=O)cc2)CC1	11.2µM	x	u	x	x	x
COc1ccc(CNC(=O)CC(c2ccc(OC)c(OC)c2)N2Cc3ccccc3C2=O)cc1 (stereo unspecified)	x	x	n	n	n	n
COc1ccc(-c2cc(CNC(=O)CCl)on2)cc1	u	u	-63	8.9µM	u	x
Cc1sc2nc(CN3CCCCC3)nc(Nc3ccc4c(c3)OCCO4)c2c1C	n	n	-62	n	n	n
CC(CCN1CCc2nc(-c3ccccc3)c(-c3ccccc3)cc2C1)=NO[C@H](C)CN1CCCCc2nc(C)c(C)cc21	x	n	x	x	x	x
CC1CCCN(c2nc(NCc3ccco3)nc(N)c2[N+](=O)[O-])C1 (stereo unspecified)	u	u	-102.0	u	u	u
N/C(CCS(=O)(=O)c1ccc(Cl)cc1)=N\OC(=O)c1ccc(Cl)cc1	n	x	n	x	x	x
Cc1cc(C)cc(NC(=O)CSc2nncn3c2cc2occc23)c1	x	x	u	n	n	n
CCc1ccccc1Nc1ncnc2ccccc12	u	n	n	n	u	n
COC(=O)C1CCN(S(=O)(=O)c2c[nH]c(=O)[nH]c2=O)CC1	x	x	n	n	x	n
Cc1noc(C)c1S(=O)(=O)N(C)C[C@H]1Oc2ccc(NS(=O)(=O)c3ccc(F)cc3)cc2C(=O)N([C@H](C)CO)C[C@@H]1C	n	x	n	n	x	n
COc1ccc2c(c1)-c1c(ssc1=S)C(C)(C)N2C(=O)CSC1=NCCS1	10µM	u	-80.5	x	n	x
O=S(=O)(c1cccs1)N1CCN(c2ccnc3cc(Cl)ccc23)CC1	u	u	-60.3	u	u	u
CCc1nn(CC(=O)Nc2c(C)cc(C)cc2C)c(=O)c2cc3sccc3n12	x	u	n	n	x	n
CCC(=NNC(=O)c1ccc2c(c1)nc(C)n2CC)c1cc(F)ccc1O	u	u	u	u	u	10µM
CC(C)C[C@H]1CN([C@@H](Cc2ccc(O)cc2)CN2CCC[C@@H]2CN2C(=O)C(=O)NC[C@@H]2Cc2ccccc2)C(=O)C(=O)N1CC1CCCCCC1	u	x	-65	n	x	n
Cc1cccc(CSc2ncc(Cl)c(C(=O)Nc3nc4ccc(F)cc4s3)n2)c1	x	n	n	n	n	n
COc1ccc(CN(Cc2ccccc2)C(C)=O)cc1COc1ccc(NC(C)=O)cc1	x	x	x	n	x	n
CCn1cc(C2=NC(c3ccccc3)CO2)c2ccccc21 (stereo unspecified)	u	n	n	n	n	n
COc1cc(Nc2nn(-c3ccc(OC(F)(F)F)cc3)nc2C(C)=O)cc(OC)c1	x	n	n	n	n	n
CCNC(=O)/C(C#N)=C/c1c(N2CCOCC2)nc2ccccn2c1=O	n	u	n	n	n	n
COc1ccccc1CN1CCCC(n2cc(C(=O)N3CCCCC3)nn2)C1 (stereo unspecified)	x	x	x	n	x	n
SMILES	HCV inhibitor	MARV entry inh	HCMV antiviral	VACV Venus inh	Lassa entry inh	Vaccinia mCherry
O=Cc1cn(Cc2ccc(F)cc2)c2ccccc12	n	u	n	n	u	n
CN(C)c1ccc(C=O)cc1Cl	x	x	x	n	x	n
O=C(CN1C(=O)c2ccccc2S1(=O)=O)NC(Nc1ccccc1F)C(Cl)(Cl)Cl (stereo unspecified)	n	n	-105	n	n	n
O=S(=O)(Nc1nccs1)c1ccc(Br)cc1	n	n	n	n	n	n
CN(C(=O)c1cccc(NC(=O)Cc2cccc(NC(=O)C3CCCN(C(=O)CCc4ccccc4)C3)c2)c1)C1CCC1 (stereo unspecified)	3.55µM	x	n	u	x	u
COc1cc(OC)cc(C(=O)Nc2nc(-c3nnn(-c4ccc(C)cc4)c3C)ns2)c1	x	x	-106	u	n	u
Cc1ccccc1-c1noc(CSc2nc3ccccc3[nH]2)n1	x	n	n	n	n	n
CCOC(=O)c1sc(NC(=O)c2sccc2C)cc1C	10µM	u	n	x	u	x
O=C(C[C@@H]1C/C=C\C[C@@H](NC(=O)OCC2c3ccccc3-c3ccccc32)C(=O)OC[C@@H](Cc2ccccc2)NC1=O)NCCO	2µM	x	n	n	x	n
CCc1ccccc1-n1c(SCC(=O)Nc2ccc(C)cc2)nc2n[nH]c(C)c2c1=N	x	x	-69	u	u	u
Cc1c(Cl)cccc1-c1ccc(C(=O)Nc2ccc(F)cc2)o1	x	x	n	n	n	n
Cc1ccc(N2C(S)=C(C#N)C(=O)NC23CCCCC3)cc1	n	n	-60	n	n	n
COc1ccc(-c2noc(N3CCC(C(=O)Nc4ccccc4Cl)CC3)n2)cc1	n	x	n	n	x	n
CCOc1ccc2cc(-c3nnc(Nc4ccccc4F)s3)c(=O)oc2c1	x	x	n	n	n	u
c1ccc(CCNc2ncnc3ccccc23)cc1	1.12µM	x	-89.3	x	x	x
Cn1nc(C(=O)NC2CCCCC2)c2c1-c1ccccc1S(=O)(=O)C2	n	x	-85	n[7.34 µM]	x	n[7.34 µM]
COc1ccc(N2CCN(C(=O)C3CCN(c4nc5ccc(C)cc5[nH]4)CC3)CC2)cc1	x	x	n	n	n	n
Clc1ccc2[nH]c3c(N4CCC5(CC4)OCCO5)ncnc3c2c1	12.6µM	10µM	x	8.91µM	10µM	8.91µM
N#CCSc1nnc(-c2ccc3c(c2)OCO3)o1	n	u	n	u	n	11µM
Cc1ccc(C(=O)N/C(=C\c2ccc(-c3ccccc3[N+](=O)[O-])o2)C(=O)NCCCN(C)C)cc1	n	u	u	n	n	n
Oc1ccc(-c2nc3c4c(ncn3n2)-c2ccccc2CC42CCCC2)cc1	u	n	-65.5	n	n	n
O=C(Nc1nc(-c2nc3ccccc3s2)cs1)c1ccc(S(=O)(=O)N2CCOCC2)cc1	11.2µM	u	u	u	n	u
CCOC(=O)C1=C(C)NC(C)=C(C(=O)OCC)C1C(=O)OCC(=O)NCc1ccc(F)cc1	3.5µM	x	n	x	x	x
CC(=O)c1sc(N/N=C\c2ccccc2O)nc1C	n	u	n	n	u	5.01µM
Cc1cccc(C)c1NC(=O)CCCSc1nnc(-c2ccc(Cl)cc2)n1-c1ccccc1	u	u	-80	u	u	13µM
O=S(=O)(c1cccs1)N1CCN(c2ccccc2Cl)CC1	x	n	n	n	n	n
